# Assay results published in the antibiotic and cytotoxicity screens of Wong et al. (2023).
# Hit rate of the full screen: of about 39,000 compounds, about 500 (1.3%) were called active. What follows is part of a selection rich in actives, with near analogues and random picks from the rest.
# Test system: S. aureus RN4220
# Experiment: growth inhibition call (relative growth <= 0.2)
# Conditions: 50 µM
row,SMILES,growth inhibition call
1,CC(C)(C)NCCCCOc1ccc(Cl)cc1C(C)(C)C,inactive
2,C[C@@H]1CCCCO[C@@H](CN(C)S(=O)(=O)c2cccs2)[C@H](C)CN([C@H](C)CO)C(=O)c2cc(NC(=O)Nc3ccc(F)cc3)ccc2O1,inactive
3,CC1(C)SC2C(NC(=O)C(N)c3ccc(O)cc3)C(=O)N2C1C(=O)O (stereo unspecified),active
4,C[C@@H]1CN([C@H](C)CO)C(=O)c2cc(/C=C/c3ccccc3)cnc2O[C@@H]1CN(C)C(=O)C1CCOCC1,inactive
5,Cc1ccc(S(=O)(=O)N(C)C[C@@H]2OCCCC[C@@H](C)Oc3ccc(NC(=O)Nc4cccc5ccccc45)cc3C(=O)N([C@@H](C)CO)C[C@@H]2C)cc1,inactive
6,C[C@@H]1CCCCO[C@@H](CN(C)Cc2ccc(C(=O)O)cc2)[C@@H](C)CN([C@H](C)CO)C(=O)c2cc(NS(=O)(=O)c3ccc(Cl)cc3)ccc2O1,inactive
7,CO[C@H](CN(C)C(=O)C1CCOCC1)[C@@H](C)CN(C(=O)Nc1ccc(C(F)(F)F)cc1)[C@H](C)CO,active
8,COc1ccc(NC(=O)Nc2ccc3c(c2)C(=O)N([C@@H](C)CO)C[C@@H](C)[C@@H](CN(C)Cc2ccc(Oc4ccccc4)cc2)O3)cc1,inactive
9,COC(=O)[C@H]1c2cc3c(c(O)c2[C@@H](O[C@@H]2O[C@H](C)[C@H](OC)[C@](C)(OC)[C@@H]2OC)C[C@@]1(C)O)C(=O)c1c(O)cc2c(c1C3=O)O[C@H]1O[C@@]2(C)[C@@H](O)[C@H](N(C)C)[C@@H]1O,active
10,CCC1OC(=O)C(C)C(OC2CC(C)(OC)C(O)C(C)O2)C(C)C(OC2OC(C)CC(N(C)C)C2O)C(C)(O)CC(C)C2NC(COCCOC)OC(C2C)C1(C)O (stereo unspecified),active
11,C[C@@H]1CCCCO[C@@H](CN(C)CC2CCCCC2)[C@H](C)CN([C@@H](C)CO)C(=O)c2cc(NS(=O)(=O)c3cccs3)ccc2O1,inactive
12,CC(C)C[C@@H]1NC(=O)[C@@H](C(C)C)NC(=O)[C@@H]2CCCN2C(=O)[C@@H](CC(=O)O)NC(=O)[C@@H](Cc2c[nH]c3ccccc23)NC1=O,inactive
13,Clc1ccc(CSC(Cn2ccnc2)c2ccc(Cl)cc2Cl)cc1.O=[N+]([O-])O (stereo unspecified),inactive
14,C[C@@H]1CN([C@H](C)CO)C(=O)c2cccc(NC(=O)C3CC3)c2O[C@H]1CN(C)S(=O)(=O)c1ccc(F)cc1,inactive
15,Cc1noc(C)c1CO,inactive
16,CCS(=O)(=O)Nc1ccc2c(c1)C(=O)N(C)[C@H]1CC[C@@H](CC(=O)N3CCN(C)CC3)O[C@@H]1CO2,inactive
17,COc1ccc(NC(=O)Nc2cccc3c2O[C@H](CN(C)S(C)(=O)=O)[C@H](C)CN([C@@H](C)CO)C3=O)cc1,inactive
18,Cc1cnccc1CN1C[C@H](C(=O)O)CC1=O,inactive
19,C[C@H]1CN([C@@H](C)CO)C(=O)CCCn2nncc2CO[C@H]1CN(C)C(=O)Nc1ccc(C(F)(F)F)cc1,active
20,Cc1noc(C)c1NC(=O)Nc1ccc2c(c1)C(=O)N([C@@H](C)CO)C[C@H](C)[C@H](CN(C)S(=O)(=O)c1ccccc1)O2,inactive
21,CC(=O)NCC1CN(c2ccc(N3CCOCC3)c(F)c2)C(=O)O1 (stereo unspecified),active

row,SMILES,growth inhibition call
1,CO[C@@H]1CN(C)C(=O)c2ccc(NC(=O)Nc3ccccc3F)cc2OC[C@@H](C)N(Cc2ccccc2C(=O)O)C[C@H]1C,inactive
2,CC(C)NC(=O)N(C)C[C@H]1Oc2c(NS(=O)(=O)c3cn(C)cn3)cccc2C(=O)N([C@H](C)CO)C[C@@H]1C,inactive
3,C[C@H](CO)N1C[C@H](C)[C@@H](CN(C)C(=O)c2ccccc2)OCCCC[C@H](C)Oc2ccc(NC(=O)Nc3ccc4c(c3)OCO4)cc2C1=O,inactive
4,COc1ccc(CNC(=O)C[C@@H]2CC[C@@H]3[C@H](COc4ccc(NC(=O)C5CC5)cc4C(=O)N3C)O2)cc1,inactive
5,CCC[C@@H]1C[C@@H](C(=O)N[C@H]([C@H]2O[C@H](SC)[C@H](O)[C@@H](O)[C@H]2O)[C@H](C)O)N(C)C1,active
6,C[C@H](CO)N1C[C@H](C)[C@@H](CN(C)Cc2ccc(Oc3ccccc3)cc2)Oc2ccc(NC(=O)c3ccncc3)cc2C1=O,inactive
7,COC(=O)[C@H](Cc1ccc(-n2cc(C(=O)NO)nn2)cc1)N1C[C@](C)(OC)O[C@@H](Cc2ccccc2)[C@H]1/C=C/C1CC1,inactive
8,CC[C@H]1OC(=O)C[C@@H](O)[C@H](C)[C@@H](O[C@@H]2O[C@H](C)[C@@H](O)[C@H](N(C)C)[C@H]2O)[C@@H](CCN2C[C@H](C)C[C@H](C)C2)C[C@@H](C)C(=O)/C=C/C(C)=C/[C@@H]1CO[C@@H]1O[C@H](C)[C@@H](O)[C@@H](OC)[C@H]1OC,active
9,OCCOCc1nnn2c1CN(c1ncccn1)CCC2,inactive
10,Cn1cnc(S(=O)(=O)N2C[C@H](O)COC[C@H]3O[C@H](CC(=O)NC4CCC4)CC[C@@H]32)c1,inactive
11,COc1ccc(S(=O)(=O)N(C)C[C@@H]2Oc3c(NC(=O)C4CC4)cccc3C(=O)N([C@@H](C)CO)C[C@@H]2C)cc1,inactive
12,COC(=O)c1cc(=O)nc2n1[C@H]1O[C@H](CO)[C@H](O)[C@H]1O2,inactive
13,Cc1c(N)nc([C@H](CC(N)=O)NC[C@H](N)C(N)=O)nc1C(=O)N[C@H](C(=O)N[C@H](C)[C@@H](O)[C@H](C)C(=O)N[C@H](C(=O)NCCc1nc(-c2nc(C(=O)NCCCNCCCCN)cs2)cs1)[C@@H](C)O)[C@@H](O[C@@H]1O[C@@H](CO)[C@@H](O)[C@H](O)[C@@H]1O[C@@H]1O[C@H](CO)[C@@H](O)[C@H](OC(N)=O)[C@@H]1O)c1c[nH]cn1,active
14,NCC1OC(OC2C(N)CC(N)C(OC3OC(CO)C(O)C(N)C3O)C2O)C(N)C(O)C1O.O=S(=O)(O)O (stereo unspecified),active
15,CC(C)NC(=O)Nc1ccc2c(c1)C(=O)N([C@H](C)CO)C[C@H](C)[C@H](CN(C)Cc1ccc(C(=O)O)cc1)O2,inactive
16,c1ccc2c(c1)ccc1cc3c(ccc4ccccc43)cc12,inactive
17,C[C@H](CO)N1C[C@H](C)[C@@H](CN(C)Cc2ccc3c(c2)OCO3)Oc2c(NS(=O)(=O)c3cn(C)cn3)cccc2C1=O,inactive
18,COc1cc(NC(=O)CCN2CCC(OC(=O)Nc3ccccc3-c3ccccc3)CC2)c(Cl)cc1CNC[C@H](O)c1ccc(O)c2nc(O)ccc12,inactive
19,COc1ccc(NC(=O)Nc2ccc3c(c2)C(=O)N([C@@H](C)CO)C[C@@H](C)[C@H](CN(C)Cc2ccc(C(=O)O)cc2)OCCCC[C@H](C)O3)cc1,inactive
20,COc1ccc(NC(=O)N(C)C[C@@H]2OCCCC[C@H](C)Oc3ccc(NC(=O)Cc4ccccc4)cc3C(=O)N([C@@H](C)CO)C[C@@H]2C)cc1,inactive
21,CC(C)NC(=O)N(C)C[C@@H]1OCCCC[C@@H](C)Oc2ccc(NS(=O)(=O)c3cn(C)cn3)cc2C(=O)N([C@H](C)CO)C[C@H]1C,inactive

row,SMILES,growth inhibition call
1,CO[C@@H]1CN(C)C(=O)c2ccc(NC(=O)C3CC3)cc2OC[C@@H](C)N(C(=O)Nc2ccc(C(F)(F)F)cc2)C[C@H]1C,inactive
2,Cc1noc(C)c1NC(=O)N[C@@H]1CC[C@H](CC(=O)N2CCN(C)CC2)O[C@H]1CO,inactive
3,COc1ccc(NC(=O)N(C)C[C@H]2OCCCC[C@H](C)Oc3ccc(NS(=O)(=O)c4ccc(C)cc4)cc3C(=O)N([C@@H](C)CO)C[C@@H]2C)cc1,inactive
4,CCCN(C)C[C@H]1OCCCC[C@@H](C)Oc2ccc(NC(=O)Nc3ccc(OC)cc3)cc2C(=O)N([C@H](C)CO)C[C@@H]1C,inactive
5,C[C@H]1CN([C@@H](C)CO)C(=O)c2cccc(NS(C)(=O)=O)c2O[C@@H]1CN(C)C(=O)Nc1ccc(C(F)(F)F)cc1,inactive
6,CO[C@H](CN(C)C(=O)C1CCOCC1)[C@H](C)CN(C(=O)Nc1ccc(C(F)(F)F)cc1)[C@@H](C)CO,active
7,COc1ccc(S(=O)(=O)Nc2ccc3c(c2)C(=O)N([C@H](C)CO)C[C@H](C)[C@@H](CN(C)Cc2ccc(C(=O)O)cc2)OCCCC[C@@H](C)O3)cc1,inactive
8,C[C@@H]1CN([C@@H](C)CO)C(=O)c2cc(NC(=O)Nc3ccc4c(c3)OCO4)ccc2O[C@@H](C)CCCCO[C@@H]1CN(C)C(=O)C1CCCCC1,inactive
9,CC(=O)N1c2ccccc2C2=NNC(=S)N[C@]21O,inactive
10,COc1ccc(S(=O)(=O)Nc2cccc3c2O[C@@H](CN(C)S(=O)(=O)c2cn(C)cn2)[C@@H](C)CN([C@H](C)CO)C3=O)cc1,inactive
11,CN(C)c1cc(NC(=O)CNC(C)(C)C)c(O)c2c1C[C@H]1C[C@H]3[C@H](N(C)C)C(=O)C(C(N)=O)=C(O)[C@@]3(O)C(=O)[C@H]1C2=O,inactive
12,CN1CC2(CCN(C(=O)[C@H]3CCC(=O)N3)CC2)COc2ccccc2S1(=O)=O,inactive
13,Cc1scc2c1N(C(=O)CN1CCN(C)CC1)c1ccccc1NC2=O.Cl,active
14,C[C@@H]1[C@@H](c2ccccc2)OC(=O)[C@@H]2[C@H]3C(=O)N([C@@H](C)CO)[C@@H]4C(=O)N(Cc5ccccc5)CC=C[C@]34O[C@@H]2/C=C/CCC(=O)N1C,inactive
15,CO[C@H]1C[C@@H](O[C@@H]2/C(C)=C/C[C@@H]3C[C@@H](C[C@]4(CC[C@H](C)[C@@H](C5CCCCC5)O4)O3)OC(=O)[C@@H]3C=C(C)/C(=N/O)[C@H]4OC/C(=C\C=C\[C@@H]2C)[C@]43O)O[C@@H](C)[C@@H]1O,inactive
16,CCCNC(=O)N1C[C@]2(CCN(CC2)S(=O)(=O)c2ccccc2)c2c(n(c3cc(ccc23)OC)C)[C@@H]1CO,inactive
17,C[C@@H]1CN([C@H](C)CO)C(=O)c2c(c3ccccc3n2C)-c2ccccc2CO[C@@H]1CN(C)C(=O)c1cc(Cl)cc(Cl)c1,inactive
18,O=C(C[C@H]1CC[C@@H]2[C@H](COC[C@@H](O)CN2C(=O)Nc2ccc(Cl)c(Cl)c2)O1)NCc1ccc(Cl)c(Cl)c1,inactive
19,COCC(=O)N1C[C@H](C)[C@H](OC)CN(C)C(=O)c2ccc(NC(=O)Nc3cccc(F)c3)cc2OC[C@H]1C,inactive
